Results from PubChem BioAssay (NCATS).
Inconclusive results are not listed. The source made the active and inactive calls. Unless noted, calls follow the shape of the dose curve; as a rule, active = well fitted curve in the direction sought with a large enough effect; inconclusive = small, poorly fitted or top-dose-only effect, or another doubt; inactive = no such curve, though single readings can be large; an effect the other way counts as inactive or inconclusive. Where a SMILES comes first, the peptide text is derived from it. Bridges are numbered along the chain shown (N, C = ends). [ ]: non-standard residue; d: D form. hArg = N=C(N)NCCCC[C@H](N)C(=O)O; Mpa = O=C(O)CCS

Experiments:
[1] = qHTS assay for measurement of the activity of small molecule inhibitors on Zika virus induced Caspase-3 activity in human iPSC derived neural progenitor cells (hNPCs) (AID 1224857); also: % of control where 0% means no effect; nearly all actives have a fitted effect of over 65% in size
Summary of the method: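 Pretreat hNPCs with compound 1 h; infect ZIKV 2 FFU/cell; 6 h 37 C, 5% CO2; Caspase-Glo 3/7, 30 min RT; luminescence; normalize to no-virus and virus-only wells.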

[2] = qHTS assay for measurement of the activity of small molecule inhibitors on Zika virus induced Caspase-3 activity in human astrocytoma cells (AID 1224859);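 also: plate controls were ZIKV-infected untreated cells for no effect and uninfected cells for full effect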
Summary of the method: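 Human SNB-19 astrocytoma cells in RPMI 1640 with 10% FBS receive compound one hour ahead of Zika virus at 2 FFU/cell. After 6 h infection, caspase-3/7 activity is detected by Caspase-Glo luminescence.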

[3] = qHTS assay to identify small molecule inhibitors of chordoma cells - UCH-1 (AID 1259355); also: % is scaled to controls: 0 for no effect and ±100 for the full control effect; nearly all actives have a fitted effect of over 55% in size
Summary of the method: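 Seed 800 cells per well; incubate overnight at 37 C, 5% CO2. Add test compounds (15 concentrations), then the auranofin–topoisomerase-agent combination. Incubate 48hr, add CellTiter-Glo, wait 30min, read luminescence.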

[4] = P-glycoprotein substrates identified in KB-8-5-11 adenocarcinoma cell line, qHTS therapeutic library screen (AID 1346987); conditions: outcome: dose series up to 44.5 µM; also: % is scaled to controls: 0 for no effect and ±100 for the full control effect; nearly all actives have a fitted effect of over 65% in size
Summary of the method: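 Steps: plate 500 KB-8-5-11 cells/well in DMEM + 10% FCS (colchicine removed); pin compounds in dose-response; incubate 72 h, 37 degree C, 5% CO2; add CellTiter-Glo, 5 min; read luminescence.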

[5] = NS1 protein of Zika virus - qHTS assay to identify small molecule inhibitors in human HEK 293 cells (AID 1347053);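 also: plate controls were infected untreated cells for no effect and uninfected cells for full effect; nearly all actives have a fitted effect of over 55% in size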
Summary of the method: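 Following 20 h seeding, HEK 293 cells took compound, then 1 h later ZIKV MR766 (MOI = 0.5). Incubation ran 24 h at 37 C before TR-FRET detection of NS1; a drop in signal indicates inhibition.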

[6] = qHTS of pediatric cancer cell lines to identify multiple opportunities for drug repurposing: Primary screen for TC32 cells (AID 1347089); also: % is scaled to controls: 0 for no effect and ±100 for the full control effect; nearly all actives have a fitted effect of over 60% in size
Summary of the method: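 TC32 cells, 500-1,000/well in growth medium, compound-treated 48 h at 37 °C; viability from CellTiter-Glo luminescence. Primary screen: MIPE 11-point (0.78 nM–46 µM final), NPC 8-point (0.59 nM–46 µM final); confirmatory at 11-point dilutions.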

[7] = qHTS of pediatric cancer cell lines to identify multiple opportunities for drug repurposing: Primary screen for DAOY cells (AID 1347090);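 also: plate controls were DMSO for no effect and bortezomib for full effect; nearly all actives have a fitted effect of over 55% in size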
Summary of the method: (§1)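 Cell viability, CellTiter-Glo luminescence; 500-1,000 cells/well, 8- or 11-point titration, 48 h compound exposure at 37 degrees C, 5% CO2. Controls: DMSO neutral, bortezomib 2.3 µM final as positive.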

[8] = qHTS of pediatric cancer cell lines to identify multiple opportunities for drug repurposing: Primary screen for SJ-GBM2 cells (AID 1347091);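 also: plate controls were DMSO neutral control for no effect and bortezomib for full effect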
Summary of the method: as §1

[9] = qHTS of pediatric cancer cell lines to identify multiple opportunities for drug repurposing: Primary screen for A673 cells (AID 1347092); also: % is scaled to controls: 0 for no effect and ±100 for the full control effect; nearly all actives have a fitted effect of over 45% in size
Summary of the method: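 A673 cells (500-1,000 cells/well) were treated 48 hours at 37 degrees C with compounds at 11-point (0.78 nM to 46 µM) or 8-point (0.59 nM to 46 µM) dilutions. Viability read by CellTiter-Glo luminescence; concentration-response curves fitted.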

[10] = qHTS of pediatric cancer cell lines to identify multiple opportunities for drug repurposing: Primary screen for SK-N-MC cells (AID 1347093);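 also: plate controls were DMSO neutral control for no effect and bortezomib for full effect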
Summary of the method: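 Metabolically active cells were quantified by ATP-dependent luminescence (CellTiter-Glo, 15 min at room temperature) following 48 h treatment. Cells had been plated at 500-1,000 per well and settled for 5 h beforehand.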

[11] = qHTS of pediatric cancer cell lines to identify multiple opportunities for drug repurposing: Primary screen for BT-37 cells (AID 1347094);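 also: plate controls were DMSO for no effect and bortezomib for full effect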
Summary of the method: (§2)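 Readout: CellTiter-Glo luminescence, 48 h treatment. Controls DMSO (neutral) and bortezomib 2.3 µM final (positive). Potency and efficacy taken from primary-screen concentration-response curves.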

[12] = qHTS of pediatric cancer cell lines to identify multiple opportunities for drug repurposing: Primary screen for U-2 OS cells (AID 1347096);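 also: plate controls were DMSO wells for no effect and bortezomib positive control wells for full effect; nearly all actives have a fitted effect of over 50% in size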
Summary of the method: (§3)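 Cells (500-1,000/well) rested 5 h, then received compounds for 48 h; metabolically active cells were measured by CellTiter-Glo luminescence. Final concentrations spanned up to 46 µM (MIPE, 11-point) or 0.59 nM-46 µM (NPC, 8-point) in primary screens, 11-point in follow-ups.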

[13] = qHTS of pediatric cancer cell lines to identify multiple opportunities for drug repurposing: Primary screen for Saos-2 cells (AID 1347097); also: % is scaled to controls: 0 for no effect and ±100 for the full control effect; nearly all actives have a fitted effect of over 40% in size
Summary of the method: as §2

[14] = qHTS of pediatric cancer cell lines to identify multiple opportunities for drug repurposing: Primary screen for SK-N-SH cells (AID 1347098); also: % is scaled to controls: 0 for no effect and ±100 for the full control effect; nearly all actives have a fitted effect of over 65% in size
Summary of the method: as §3

[15] = qHTS of pediatric cancer cell lines to identify multiple opportunities for drug repurposing: Primary screen for NB-EBc1 cells (AID 1347095);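 also: plate controls were DMSO neutral control for no effect and bortezomib for full effect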
Summary of the method: as §2

[16] = qHTS assay to identify small molecule inhibitors of chordoma cells - UCH-2 (AID 1259356); also: % is scaled to controls: 0 for no effect and ±100 for the full control effect
[17] = qHTS profiling of the MIPE4 collection as inhibitors of Plasmodium falciparum (DD2) proliferation (AID 743345; call rule not given here); conditions: P. falciparum Dd2 in erythrocytes, SYBR Green DNA, 72 h; at 9.64 µM (top of the series) unless noted
Summary of the method: (§4)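 Erythrocytes infected with P. falciparum (0.3% parasitemia, 2.5% hematocrit) incubated with compounds 72 h at 37 C, 5% CO2. Lysis with saponin/Triton buffer containing SYBR Green I, overnight at room temperature in the dark; DNA fluorescence (485/535 nm) normalised to 0.29 uM artemisinin and DMSO.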

[18] = qHTS profiling of the MIPE4 collection as inhibitors of Plasmodium falciparum (DD2) proliferation (Rep 2) (AID 743346; call rule not given here); conditions: P. falciparum Dd2 in erythrocytes, SYBR Green DNA, 72 h; at 9.64 µM (top of the series) unless noted
Summary of the method: as §4

[19] = qHTS profiling of the MIPE4 collection as inhibitors of Plasmodium falciparum (HB3) proliferation (AID 743347; call rule not given here;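 also: plate controls were DMSO vehicle wells for no effect and artemisinin wells for full effect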); conditions: P. falciparum HB3 in erythrocytes, SYBR Green DNA, 72 h; at 9.64 µM (top of the series) unless noted
Summary of the method: as §4

CCc1cccc(CC)c1NC(=O)CN(CC(=O)O)CC(=O)O
inactive: outcome [1] | outcome [2] | outcome [3] | outcome [4] | outcome [5] | outcome [6] | outcome [7] | outcome [8] | outcome [9] | Potency [10] | outcome [11] | outcome [12] | outcome [13] | outcome [14]

CC(C)=CCC[C@@](C)(O)[C@H]1CC=C(C)CC1
inactive: outcome [1] | outcome [2] | outcome [3] | outcome [4] | outcome [5] | outcome [6] | outcome [7] | outcome [8] | outcome [9] | Potency [10] | outcome [11] | outcome [15] | outcome [12] | outcome [13] | outcome [14]

Cc1ccsc1/C=C/C1=NCCCN1C
inactive: outcome [1] | outcome [2] | outcome [3] | outcome [4] | outcome [5] | outcome [6] | outcome [7] | outcome [8] | outcome [9] | Potency [10] | outcome [11] | outcome [15] | outcome [12] | outcome [13]

COc1ccc(C(=O)NCc2ccc(OCCN(C)C)cc2)cc1OC
inactive: outcome [1] | outcome [2] | outcome [3] | outcome [4] | outcome [5] | outcome [7] | outcome [8] | outcome [9] | Potency [10] | outcome [11] | outcome [15] | outcome [12] | outcome [13]

COc1cc(O)cc(O)c1
inactive: outcome [1] | outcome [2] | outcome [3] | outcome [4] | outcome [5] | outcome [6] | outcome [7] | outcome [8] | outcome [9] | Potency [10] | outcome [11] | outcome [15] | outcome [12] | outcome [13]

NC(N)=NCCN1CCCCCCC1
inactive: activity change, negative = inhibition [1] 6.93% [at 0.568 µM] | activity change, negative = inhibition [2] -3.82% [at 0.568 µM] | outcome [3] | outcome [4] | activity change, negative = inhibition [5] -1.99% [at 0.593 µM] | activity change, negative = cytotoxic [6] 19.1% [at 0.594 µM] | activity change, negative = cytotoxic [7] 7.11% [at 0.597 µM] | activity change, negative = cytotoxic [8] 15.5% [at 0.597 µM] | activity change, negative = cytotoxic [9] 2.24% [at 0.597 µM] | activity change, negative = cytotoxic [10] -13.5% [at 0.597 µM] | activity change, negative = cytotoxic [11] 4.17% [at 0.745 µM] | activity change, negative = cytotoxic [15] 19.5% [at 0.597 µM] | activity change, negative = cytotoxic [12] 9.69% [at 0.597 µM] | activity change, negative = cytotoxic [13] 2.27% [at 0.597 µM] | activity change, negative = cytotoxic [14] -2% [at 0.741 µM]

CCOc1ccc(C(=O)OCCN(CC)CC)cc1
inactive: outcome [1] | outcome [3] | outcome [16] | outcome [4] | outcome [5] | outcome [6] | outcome [7] | outcome [8] | outcome [9] | Potency [10] | outcome [11] | outcome [15] | outcome [12] | outcome [13]

NNc1nnc(NN)c2ccccc12
inactive: outcome [1] | outcome [2] | outcome [3] | outcome [4] | outcome [5] | outcome [6] | outcome [7] | outcome [8] | outcome [9] | Potency [10] | outcome [11] | outcome [12] | outcome [13] | outcome [14]

NC(=O)CC[C@@H](N)C(=O)O
inactive: outcome [1] | outcome [2] | outcome [3] | outcome [4] | outcome [5] | outcome [6] | outcome [7] | outcome [8] | outcome [9] | Potency [10] | outcome [11] | outcome [12] | outcome [13] | outcome [14]

COc1ccccc1OC(=O)Oc1ccccc1OC
inactive: outcome [1] | outcome [2] | outcome [3] | outcome [4] | outcome [5] | outcome [6] | outcome [7] | outcome [8] | outcome [9] | Potency [10] | outcome [11] | outcome [15] | outcome [12] | outcome [13] | outcome [14]

Cn1cc(C(=O)[C@@H]2CCc3nc[nH]c3C2)c2ccccc21
inactive: outcome [1] | outcome [2] | outcome [3] | outcome [4] | outcome [5] | outcome [6] | outcome [7] | outcome [8] | Potency [10] | outcome [11] | outcome [15] | outcome [12] | outcome [13]

NC(=O)NC1NC(=O)NC1=O (stereo not given)
inactive: outcome [1] | outcome [2] | outcome [3] | outcome [4] | outcome [5] | outcome [6] | outcome [7] | outcome [8] | outcome [9] | Potency [10] | outcome [11] | outcome [15] | outcome [12] | outcome [13] | outcome [14]

Nc1ccc(S(=O)(=O)c2ccc(N)cc2)cc1
inactive: outcome [1] | outcome [2] | outcome [3] | outcome [4] | outcome [5] | outcome [6] | outcome [7] | outcome [8] | outcome [9] | Potency [10] | outcome [11] | outcome [15] | outcome [12] | outcome [13]
103%: parasite growth remaining, % of DMSO control (lower = more inhibition) [17]
101%: parasite growth, % of control (lower = inhibition) [18]
100%: growth, % of control [19]

CC1CCc2cc(F)cc3c(=O)c(C(=O)O)cn1c23 (stereo not given)
inactive: outcome [1] | outcome [2] | outcome [3] | outcome [5] | outcome [6] | outcome [7] | outcome [8] | Potency [10] | outcome [11] | outcome [12] | outcome [13] | outcome [14]

O=C(O)CCCCC1CCSS1 (stereo not given)
inactive: outcome [1] | outcome [2] | outcome [3] | outcome [4] | outcome [5] | outcome [6] | outcome [7] | outcome [8] | outcome [9] | Potency [10] | outcome [11] | outcome [15] | outcome [12] | outcome [13] | outcome [14]

NC(=O)[C@@H]1CSSCCC(=O)N[C@@H](CCCCN=C(N)N)C(=O)NCC(=O)N[C@@H](CC(=O)O)C(=O)N[C@@H](Cc2c[nH]c3ccccc23)C(=O)N2CCC[C@H]2C(=O)N1 ([Mpa][hArg]GDWPC-NH2; disulfide 1-7)
inactive: outcome [1] | outcome [2] | outcome [3] | outcome [4] | outcome [5] | outcome [6] | outcome [7] | outcome [8] | outcome [9] | Potency [10] | outcome [11] | outcome [12] | outcome [13] | outcome [14]

CC(=O)SC[C@@H](Cc1ccccc1)C(=O)NCC(=O)OCc1ccccc1
inactive: outcome [1] | outcome [2] | outcome [3] | outcome [5] | outcome [6] | outcome [7] | outcome [8] | outcome [9] | outcome [11] | outcome [15] | outcome [12] | outcome [13] | outcome [14]

CC(C)(C)NCC(O)COc1cccc2c1CCC(=O)N2 (stereo not given)
inactive: outcome [1] | outcome [2] | outcome [3] | outcome [4] | outcome [5] | outcome [6] | outcome [7] | outcome [8] | outcome [9] | Potency [10] | outcome [11] | outcome [12] | outcome [13] | outcome [14]
